High-throughput results deposited in PubChem by several laboratories.
GIRK2 act = Activates human GIRK2-containing potassium channels; P48051; HEK293 GIRK2/NPY4 cells, thallium flux fluorescence; activation (% efficacy), % for hits at 37.5 µM; 34,000 tested, under 10 active; AID 1259324;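 active = primary screen hit, no activity in plain HEK293 cells, and in GIRK2-only cells above 5% efficacy rising with concentration; inactive = the rest, including fluorescent compounds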;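 note: efficacy is normalized control-subtracted fluorescence 15 s after thallium addition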
GluA2 TARP mod = modulates AMPAR-stargazin complexes | O88602+P19491 | HEK293 GluA2+stargazin, membrane potential dye (FDSS), glutamate EC50; hits were called plate by plate, in both directions | calls only at 30 µM | hit rate 3.5% among 40,000 | AID 1259245;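 active = any of four per-well response measures lying three or more SD from its plate-wide compound average, in either direction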
* = called active by the depositor. Shown is part of a subset that was picked to be rich in hits.

What do the screens show for `CC(=O)Nc1ccc(S(=O)(=O)N2CCN(c3c(C)cccc3C)CC2)cc1`?
GluA2 TARP mod: inactive

How did Cc1cc([N+](=O)[O-])ccc1NC(=O)c1ccc(=O)n(Cc2ccccc2F)c1 do in these assays?
GIRK2 act: inactive; GluA2 TARP mod: inactive

Results for O=C1CC(c2nc3ccccc3n2Cc2ccccc2)CN1Cc1ccccc1 (stereo unspecified) ?
GluA2 TARP mod: active

Results for O=C(Nc1ccc([N+](=O)[O-])cc1)C1CCCN(c2ccc(-c3ccccc3)nn2)C1 (stereo unspecified) ?
GIRK2 act: inactive; GluA2 TARP mod: inactive

What do the screens show for `COc1cc(/C=C/C(=O)Nc2nncs2)cc(OC)c1OC`?
GIRK2 act: inactive; GluA2 TARP mod: active

How did CCOC(=O)Cc1csc(NC(=O)Cc2cc(-c3ccc4c(c3)OCO4)on2)n1 do in these assays?
GIRK2 act: inactive; GluA2 TARP mod: inactive

What do the screens show for `COc1ccc(S(=O)(=O)N2CCN(c3ccc(-c4ccncc4)nn3)CC2)cc1C`?
GIRK2 act: inactive; GluA2 TARP mod: active

Results for COCCCNC(=O)C(=O)Nc1c2c(nn1-c1ccc(Cl)cc1)CSC2 ?
GIRK2 act: inactive; GluA2 TARP mod: inactive

Results for COc1ccc(-c2nnc(NC(C)=O)o2)c(OC)c1 ?
GluA2 TARP mod: active

What do the screens show for `COc1ccc(Nc2cc(C)nc(NCCNC(=O)c3cnccn3)n2)cc1`?
GIRK2 act: inactive; GluA2 TARP mod: active

How did O=C(NCc1ccccc1)N1CCN(c2ccc3nnc(-c4ccco4)n3n2)CC1 do in these assays?
GIRK2 act: inactive; GluA2 TARP mod: active

What do the screens show for `C=CCn1c(SCC(=O)NCC2CCCO2)nc2scc(-c3ccc(Cl)cc3)c2c1=O` (stereo unspecified)?
GIRK2 act: inactive; GluA2 TARP mod: inactive

What do the screens show for `COc1ccc(C(=O)NCCC2=CCCCC2)cc1`?
GIRK2 act: inactive; GluA2 TARP mod: inactive

Results for Nc1ccc2c3c(cccc13)C(=O)N(c1ccccc1)C2=O ?
GluA2 TARP mod: active

Results for O=C(c1ccccc1)N1N=C(c2ccc(F)cc2)CC1c1ccc2nccnc2c1 (stereo unspecified) ?
GIRK2 act: inactive

How did CSc1ccc(CNC(=O)CSc2nccnc2N2CCSCC2)cc1 do in these assays?
GIRK2 act: inactive; GluA2 TARP mod: inactive

Results for O=C(COc1ccccc1C1CC(c2ccccc2)=NN1C(=O)c1ccccc1)NCCO (stereo unspecified) ?
GluA2 TARP mod: active

What do the screens show for `O=C(CCCS(=O)(=O)c1ccccc1)Nc1nc(-c2ccc(Br)s2)cs1`?
GIRK2 act: inactive; GluA2 TARP mod: active

How did O=C(CSc1nc(=O)n(CCCO)c2c1CCC2)N1CCCC1 do in these assays?
GIRK2 act: inactive; GluA2 TARP mod: inactive

What do the screens show for `COc1ccccc1Cc1noc(C2CN(S(=O)(=O)c3ccc(F)c(Cl)c3)C2)n1`?
GIRK2 act: inactive

Results for Cc1nnc2ccc(N3CCN(C(=O)NCc4ccccc4)CC3)nn12 ?
GIRK2 act: inactive; GluA2 TARP mod: inactive

How did O=C(NCC1CCN(c2ccccn2)CC1)Nc1cccc(C(F)(F)F)c1 do in these assays?
GluA2 TARP mod: inactive

What do the screens show for `COc1cccc(-n2c(C)cn3c4c(=O)n(CCc5ccccc5)c(=O)n(C)c4nc23)c1`?
GluA2 TARP mod: inactive

What do the screens show for `CCCc1nc2ccccc2n1Cc1ccccc1OC`?
GluA2 TARP mod: active

What do the screens show for `O=C(Cc1ccc(NC(=O)C2(c3ccccc3)CCOCC2)cc1)NCc1cccs1`?
GIRK2 act: inactive; GluA2 TARP mod: inactive

How did CCN1CCCc2cc(CCNC(=O)C(=O)NCc3ccccc3Cl)ccc21 do in these assays?
GluA2 TARP mod: inactive

What do the screens show for `COc1cc(S(=O)(=O)N2CCN=C2c2ccccc2)ccc1F`?
GluA2 TARP mod: inactive

What do the screens show for `COc1ccc(OC)c(-c2ccc(=O)n(Cc3cccc4ccccc34)n2)c1`?
GIRK2 act: inactive; GluA2 TARP mod: active

What do the screens show for `N#Cc1ccccc1CN1CCC(c2nnc(-c3ccco3)s2)CC1`?
GIRK2 act: inactive; GluA2 TARP mod: inactive

What do the screens show for `COCC(=O)N1CCCc2ccc(NC(=O)CCSc3ccccc3)cc21`?
GIRK2 act: inactive; GluA2 TARP mod: active

Results for COc1ccccc1-c1nc(COC(=O)c2nnn(-c3ccc(C)cc3)c2C)c(C)o1 ?
GluA2 TARP mod: inactive

What do the screens show for `CC(O)CNC(=O)C(=O)NCc1ccccc1` (stereo unspecified)?
GluA2 TARP mod: inactive

How did COc1ccc(S(=O)(=O)N(C)CCCC(=O)O)cc1N(C)S(C)(=O)=O do in these assays?
GluA2 TARP mod: inactive

Results for O=C(Cc1cc(-c2ccc3c(c2)OCO3)on1)NCCc1c[nH]c2ccccc12 ?
GluA2 TARP mod: inactive

How did O=C(c1cccs1)N(C(=O)N1CCCCC1)c1cccc(Cl)c1 do in these assays?
GIRK2 act: inactive; GluA2 TARP mod: inactive

What do the screens show for `COc1ccc(S(=O)(=O)NCC(O)c2ccsc2)c(C)c1` (stereo unspecified)?
GIRK2 act: inactive; GluA2 TARP mod: inactive

Results for CCOc1ccccc1NC(=O)CSc1ccc(NC(=O)c2ccccc2)nn1 ?
GIRK2 act: inactive; GluA2 TARP mod: inactive

Results for O=C(Nc1cccc(C(F)(F)F)c1)c1ccc(S(=O)(=O)NCc2cccs2)o1 ?
GIRK2 act: inactive; GluA2 TARP mod: active

What do the screens show for `COc1cn(CC(=O)NCc2ccc3c(c2)OCO3)c(CSc2nncn2C)cc1=O`?
GIRK2 act: inactive; GluA2 TARP mod: inactive

How did O=C(Nc1ccc2ncsc2c1)c1cccc([N+](=O)[O-])c1 do in these assays?
GIRK2 act: inactive; GluA2 TARP mod: active

How did CN(C1CCCC1)S(=O)(=O)c1ccc(C(=O)Nc2sc3c(c2C(N)=O)CCCC3)cc1 do in these assays?
GluA2 TARP mod: inactive

Results for S=c1nc(-c2ccc(Br)cc2)n(Cc2ccco2)c2c1CCCC2 ?
GluA2 TARP mod: active

How did CCn1nnc2c(N3CCN(c4cccc(C(F)(F)F)c4)CC3)ncnc21 do in these assays?
GIRK2 act: inactive; GluA2 TARP mod: inactive

How did COCc1cnc2c(c1SCC(=O)Nc1ccc(C(N)=O)cc1)c(=O)n(C)c(=O)n2C do in these assays?
GluA2 TARP mod: inactive

What do the screens show for `CC(C)(C)c1ccc(NC(=O)NCc2n[nH]c(=O)c3ccccc23)cc1`?
GIRK2 act: inactive; GluA2 TARP mod: inactive

What do the screens show for `O=C(c1ccc(Cl)c(S(=O)(=O)N2CCCCC2)c1)N1CCc2ccccc21`?
GluA2 TARP mod: inactive

How did Cc1ccc(C(=O)Nc2nnc(-c3cccs3)o2)cc1C do in these assays?
GluA2 TARP mod: inactive

How did CC1=C(C(=O)OC(C)(C)C)C(c2ccccc2F)NC(=O)N1 (stereo unspecified) do in these assays?
GluA2 TARP mod: active

What do the screens show for `COC(=O)Cn1c(=O)c2c(nc3n(-c4cc(C)ccc4OC)c(-c4ccccc4)cn23)n(C)c1=O`?
GluA2 TARP mod: inactive

How did CCOC(=O)C1=C(C)NC(=O)NC1c1cccc2ccccc12 (stereo unspecified) do in these assays?
GluA2 TARP mod: inactive
